Records with an inconclusive call do not appear. Calls of active or inactive are those of the source. Rule for the calls: active = hit-call score of the fitted dose curve at least 0.9, where 1 is the maximum; inconclusive = response in the unintended direction; inactive = score below 0.9.
Columns and labels:
[1] = TOX21_p53_BLA_p2_viability: Viability Assessment in the Tox21 HCT-116 p53 Agonism Beta-lactamase Assay, Phase 2 (AID 2283591);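 note: compound exposure lasted 16 h at 37 °C; actives lower the ATP signal meaning cytotoxicity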
Method in brief: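 HCT-116 p53-bla cells (4000/well) rested 5 h at 37C, then received compounds in DMSO (217-fold dilution) for 16 h at 37C, 5% CO2. After the CCF4 read, CellTiter-Glo was added; ATP luminescence was read after 30 min at room temperature.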

[2] = target: Cellular tumor antigen p53 (Homo sapiens) (UniProt P04637); test: TOX21_p53_BLA_p2_ratio: Tox21 HCT-116 p53 Agonism Beta-lactamase Assay, Ratio, Phase 2 (AID 2283592)
Chain of Cellular tumor antigen p53 (Homo sapiens) (P04637 whole entry, looked up): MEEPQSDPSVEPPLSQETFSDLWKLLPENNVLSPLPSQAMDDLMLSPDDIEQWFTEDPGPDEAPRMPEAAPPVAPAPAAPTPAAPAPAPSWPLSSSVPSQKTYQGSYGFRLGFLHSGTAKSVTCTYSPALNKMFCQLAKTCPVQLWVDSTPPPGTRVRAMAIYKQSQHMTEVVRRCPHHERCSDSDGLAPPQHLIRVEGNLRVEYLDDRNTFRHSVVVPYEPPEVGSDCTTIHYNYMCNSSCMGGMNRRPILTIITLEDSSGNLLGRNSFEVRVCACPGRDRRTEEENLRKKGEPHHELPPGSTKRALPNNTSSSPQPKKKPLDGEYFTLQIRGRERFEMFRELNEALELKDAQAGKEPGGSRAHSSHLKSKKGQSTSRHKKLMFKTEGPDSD
Method in brief: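 Ratio endpoint: beta-lactamase cleavage of CCF4-AM, blue (460 nm) over green (530 nm). HCT116 reporter line; 16 h treatment, 37C; substrate 2 h RT.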

[3] = target: Cellular tumor antigen p53 (Homo sapiens) (UniProt P04637); test: TOX21_p53_BLA_p3_ratio: Tox21 HCT-116 p53 Agonism Beta-lactamase Assay, Ratio, Phase 3 (AID 2283596)
Method in brief: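 Cells were seeded at 4000/well, rested 5 h at 37C, then dosed with DMSO compound solutions (217-fold dilution) for 16 h. CCF4-AM substrate was loaded for 2 h at room temperature, and the 460/530 nm emission ratio was fitted for gain of signal versus DMSO.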

[4] = TOX21_p53_BLA_p4_viability: Viability Assessment in the Tox21 HCT-116 p53 Agonism Beta-lactamase Assay, Phase 4 (AID 2283597);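 note: hits lower the luminescence signal meaning cytotoxicity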
Method in brief: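 Cytotoxicity was inferred from loss of CellTiter-Glo luminescence. HCT116 cells had been dosed with compounds after 5 h plating, incubated 16 h at 37C and 5% CO2, and exposed to the CCF4-AM substrate for 2 h.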

[5] = target: Cellular tumor antigen p53 (Homo sapiens) (UniProt P04637); test: TOX21_p53_BLA_p5_ratio: Tox21 HCT-116 p53 Agonism Beta-lactamase Assay, Ratio, Phase 5 (AID 2283599)
Method in brief: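 HCT-116 cells carrying a p53-inducible beta-lactamase reporter were seeded at 4000 cells/well and dosed after 5 h with compound in DMSO (217-fold dilution). After 16 h at 37C, CCF4-AM substrate was added for 2 h, and the 460/530 nm emission ratio was scored as gain-of-signal versus DMSO.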

[6] = TOX21_p53_BLA_p5_viability: Viability Assessment in the Tox21 HCT-116 p53 Agonism Beta-lactamase Assay, Phase 5 (AID 2283600)
Method in brief: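 Luciferase-coupled ATP quantitation of cells treated for 16 h (37C, 5% CO2) with test chemicals delivered in DMSO via a 217-fold dilution; 4000 cells/well; reagent incubated 30 min at room temperature before luminescence reading.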

[7] = target: Cellular tumor antigen p53 (Homo sapiens) (UniProt P04637); test: TOX21_p53_BLA_p4_ratio: Tox21 HCT-116 p53 Agonism Beta-lactamase Assay, Ratio, Phase 4 (AID 2283601)
Method in brief: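 HCT116 cells carrying an inducible beta-lactamase reporter were plated at 4000 cells/well, rested 5 h, then exposed to compounds in DMSO (217-fold dilution) for 16 h at 37C. CCF4-AM substrate was loaded 2 h at room temperature; 460/530 nm emission ratio scored gain-of-signal versus DMSO.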

PGR (gene 5241) = PGR (gene 5241) (UniProt P06401); test: TOX21_PR_BLA_Followup_Antagonist_ratio: Tox21 HEK293 Progesterone Receptor (PR) Antagonism Beta-lactamase Follow-Up Assay, Ratio (AID 2283934);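 note: PR-UAS-bla HEK293T cells stimulated with 1 nM R5020 agonist for 16 hr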
Chain of PGR (gene 5241) (P06401 whole entry, looked up): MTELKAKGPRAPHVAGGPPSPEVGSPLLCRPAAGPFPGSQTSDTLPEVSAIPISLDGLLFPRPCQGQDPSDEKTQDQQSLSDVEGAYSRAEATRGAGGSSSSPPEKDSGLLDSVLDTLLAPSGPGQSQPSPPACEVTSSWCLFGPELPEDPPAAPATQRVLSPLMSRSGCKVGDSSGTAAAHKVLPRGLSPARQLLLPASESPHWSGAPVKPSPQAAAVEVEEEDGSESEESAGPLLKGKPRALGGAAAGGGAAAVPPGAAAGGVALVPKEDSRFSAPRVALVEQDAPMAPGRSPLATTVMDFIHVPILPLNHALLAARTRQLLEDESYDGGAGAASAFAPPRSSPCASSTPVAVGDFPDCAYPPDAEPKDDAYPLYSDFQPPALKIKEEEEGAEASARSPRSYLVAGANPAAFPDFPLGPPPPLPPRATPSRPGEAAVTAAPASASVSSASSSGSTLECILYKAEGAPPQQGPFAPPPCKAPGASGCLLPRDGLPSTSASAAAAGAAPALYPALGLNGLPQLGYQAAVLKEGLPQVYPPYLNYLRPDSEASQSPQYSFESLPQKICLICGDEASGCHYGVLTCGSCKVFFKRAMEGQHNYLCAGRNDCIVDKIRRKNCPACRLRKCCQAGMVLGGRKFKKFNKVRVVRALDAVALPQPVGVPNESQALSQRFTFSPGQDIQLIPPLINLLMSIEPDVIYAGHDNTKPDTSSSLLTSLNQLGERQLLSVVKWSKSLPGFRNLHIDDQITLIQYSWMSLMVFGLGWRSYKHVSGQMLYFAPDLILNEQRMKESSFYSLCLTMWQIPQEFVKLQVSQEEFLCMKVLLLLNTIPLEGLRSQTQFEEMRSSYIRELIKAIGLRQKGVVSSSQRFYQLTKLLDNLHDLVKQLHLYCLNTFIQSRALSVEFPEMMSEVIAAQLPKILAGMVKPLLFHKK
Method in brief: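 Cells are plated, rested 6 hr, then dosed with test compound in DMSO and challenged with 1 nM promegestone. After 16 hr incubation, substrate loading for 2 h at room temperature precedes fluorescence reading; viability is measured in the same wells.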

[8] = TOX21_PR_BLA_Followup_Agonist_viability: Viability Assessment in the Tox21 HEK293 Progesterone Receptor (PR) Agonism Beta-lactamase Follow-Up Assay (AID 2283935);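 note: signal loss means lower viability so actives are cytotoxic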
Method in brief: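 Cells were plated in medium with 2% charcoal-stripped FBS and rested 6 hr. Compounds in DMSO were then added for 16 hr at 37C, followed by the FRET substrate step and CellTiter-Glo luminescence after 30 min.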

[9] = TOX21_PR_LUC_Followup_Agonist_viability: Viability Assessment in the Tox21 HEK293 Progesterone Receptor (PR) Agonism Luciferase Follow-Up Assay (AID 2283941);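 note: loss of signal means cytotoxicity so actives lower viability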
Method in brief: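 Multiplexed viability endpoint of the PR agonist luciferase follow-up: HEK293-PR-A-luc cells treated 16 h at 37C, with viability scored as decrease in CellTiter-Glo ATP signal.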

Measured: AC50

Cc1ncc(CO)c(CN)c1O
inactive: [1] | [2] | [3] | [4] | [5] | [6] | [7]

CC(C)NCC(O)c1ccc(NS(C)(=O)=O)cc1 (stereo not drawn)
inactive: [1] | [2] | [3] | [4] | [5] | [6] | [7]

O=CC(=O)c1ccccc1
inactive: [1] | [2] | [3] | [4] | [5] | [6] | [7]

CCN(CC)C(C)=O
inactive: [1] | [2] | [3] | [4] | [5] | [6] | [7]

O=C(Cn1ccnc1[N+](=O)[O-])NCCO
inactive: [1] | [2] | [3] | [4] | [5] | [6] | [7]

CCC(=O)O[C@H]1CC[C@H]2[C@@H]3CCc4cc(O)ccc4[C@H]3CC[C@]12C
inactive: [1] | [2] | [3] | [5] | [6] | [7]
active: [4] 37.2 µM

CCCCN=C(N)N=C(N)N
inactive: [1] | [2] | [3] | [4] | [5] | [6] | [7]

CCc1ccc2c(c1)N(CC(C)CN(C)C)c1ccccc1S2 (stereo not drawn)
active: [1] 38.7 µM | [4] 36.2 µM
inactive: [2] | [3] | [5] | [6] | [7]

O=C(O)C(S)C(S)C(=O)O (stereo not drawn)
inactive: [1] | [2] | [3] | [4] | [5] | [6] | [7]

C[C@@H]1NC(=O)[C@@H](N)CNC(=O)[C@H](C2CCNC(N)=N2)NC(=O)/C(=C/NC(N)=O)NC(=O)[C@H](CNC(=O)C[C@@H](N)CCCN)NC1=O (stereo partly drawn)
inactive: [1] | [2] | [3] | [4] | [5] | [6] | [7]

c1ccc(CN(CC2=NCCN2)c2ccccc2)cc1
inactive: [1] | [2] | [3] | [4] | [5] | [6] | [7]

O=C=Nc1ccc(Cc2ccc(N=C=O)cc2)cc1
inactive: [1] | [2] | [3] | [4] | [5] | [6] | [7]

NCCCCCC(=O)O
inactive: [1] | [2] | [3] | [4] | [5] | [6] | [7]

CCOC(=O)c1cccc(N)c1
inactive: [1] | [2] | [3] | [4] | [5] | [6] | [7]

CC(C)[N+]1(C)[C@@H]2CC[C@H]1CC(OC(=O)C(CO)c1ccccc1)C2 (stereo partly drawn)
inactive: [1] | [2] | [3] | [4] | [5] | [6] | [7]

OCc1ccccn1
inactive: [1] | [2] | [3] | [4] | [5] | [6] | [7]

CCC=CC#N
inactive: [1] | [2] | [3] | [4] | [5] | [6] | [7]

COc1ccc(OC)c(C(O)CNC(=O)CN)c1 (stereo not drawn)
inactive: [1] | [2] | [3] | [4] | [5] | [6] | [7]

C=C1CC[C@H](O)C/C1=C/C=C1\CCC[C@]2(C)[C@@H]([C@H](C)CC[C@@H](O)C(C)(C)O)CC[C@@H]12
active: [1] 20.1 µM | [2] 24.5 µM | [3] 26.9 µM | [4] 17.9 µM | [5] 22.5 µM | [6] 17.2 µM | [7] 21.1 µM

O=C(OCC(COC(=O)c1ccccc1)(COC(=O)c1ccccc1)COC(=O)c1ccccc1)c1ccccc1
inactive: [1] | [2] | [4] | [5] | [6] | [7]
active: [3] 54.3 µM

S=C1SCN(Cc2ccccc2)CN1Cc1ccccc1
inactive: [1] | [2] | [3] | [4] | [5] | [6] | [7]

O=S(=O)(O)C(F)(F)F
inactive: [1] | [2] | [3] | [4] | [5] | [6] | [7]

CNc1ccccc1
inactive: [1] | [2] | [3] | [4] | [5] | [6] | [7]

CC(CN(C)C)C(C)(O)Cc1ccc(Cl)cc1 (stereo not drawn)
inactive: [1] | [2] | [3] | [4] | [5] | [6] | [7]

CC1(C)CCC(C)(C)c2cc(NC(=O)c3ccc(C(=O)O)cc3)ccc21
inactive: [2] | PGR (gene 5241) | [8] | [9]
active: [1] 36.6 µM | [3] 39.1 µM | [4] 36.1 µM | [5] 44.2 µM | [6] 43.5 µM | [7] 44.7 µM

— PubChem BioAssay (EPA / NIEHS)
